Experimental data: PubChem BioAssay AID1159580 (chemical genetic matrix, 2015)
Among all 5,500 compounds or so, about 2,000 (36%) were called active. Not shown: some 18% with an inconclusive outcome. Rule as the data show it: active = normalized growth mostly below about 0.91 (no sharp cut-off); inconclusive = no clear call, values can overlap the other calls; inactive = mostly above about 0.92. Some of the results follow.

Experiment: chemical genetic growth profiling, strain panel (AID 1159580);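 also: tested at 20 µM; growth read once vehicle control cultures reached saturation at 30 °C; 1 = growth at the plate median or of vehicle wells; lower values mean less growth of the strain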
Settings: growth OD

Measured: normalized growth

CC1=NN(c2ccccc2)C(=O)C1
active: S. cerevisiae deletion strains, locus YLR418C, strain cdc73, active compounds read low 0.78 | S. cerevisiae deletion strains, locus YNL307C, strain MCK1, active compounds read low 0.796
inactive: S. cerevisiae deletion strains, locus YJR075W, strain HOC1, active compounds read low 0.979 | S. cerevisiae deletion strains, locus YKL009W, strain mrt4, active compounds read low 0.991 | S. cerevisiae deletion strains, locus YKL068W, active compounds read low 0.98 | S. cerevisiae deletion strains, locus YKL085W, strain MDH1 (second series), active compounds read low 0.963 | S. cerevisiae deletion strains, locus YKL085W, strain MDH1, active compounds read low 0.963 | S. cerevisiae deletion strains, locus YKL160W, strain elf1, active compounds read low 0.951 | S. cerevisiae deletion strains, locus YKL190W, strain CNB1, active compounds read low 0.994 | S. cerevisiae deletion strains, locus YKR001C, strain vps1, active compounds read low 0.961 | S. cerevisiae deletion strains, locus YKR026C, strain gcn3, active compounds read low 0.994 | S. cerevisiae deletion strains, locus YKR091W, strain srl3, active compounds read low 0.986 | S. cerevisiae deletion strains, locus YLL001W, strain dnm1, active compounds read low 0.951 | S. cerevisiae deletion strains, locus YLL026W, active compounds read low 0.984 | S. cerevisiae deletion strains, locus YLL041C, strain sdh2, active compounds read low 0.99 | S. cerevisiae deletion strains, locus YLR027C, strain aat2, active compounds read low 0.994 | S. cerevisiae deletion strains, locus YLR039C, strain RIC1, active compounds read low 0.782 | S. cerevisiae deletion strains, locus YLR058C, strain SHM2, active compounds read low 0.965 | S. cerevisiae deletion strains, locus YLR102C, strain apc9, active compounds read low 1 | S. cerevisiae deletion strains, locus YLR221C, strain rsa3, active compounds read low 0.961 | S. cerevisiae deletion strains, locus YLR258W, strain gsy2, active compounds read low 0.957 | S. cerevisiae deletion strains, locus YLR262C, strain YPT6 (second series), active compounds read low 0.915 | S. cerevisiae deletion strains, locus YLR262C, strain YPT6, active compounds read low 0.725 | S. cerevisiae deletion strains, locus YLR268W, strain sec22, active compounds read low 0.908 | S. cerevisiae deletion strains, locus YLR320W, strain mms22, active compounds read low 0.962 | S. cerevisiae deletion strains, locus YLR330W, strain CHS5, active compounds read low 0.988 | S. cerevisiae deletion strains, locus YLR342W, strain FKS1 (second series), active compounds read low 0.832 | S. cerevisiae deletion strains, locus YLR342W, strain FKS1, active compounds read low 0.987 | S. cerevisiae deletion strains, locus YLR357W, strain rsc2, active compounds read low 1 | S. cerevisiae deletion strains, locus YLR370C, strain arc18, active compounds read low 0.987 | S. cerevisiae deletion strains, locus YLR371W, strain rom2, active compounds read low 0.913 | S. cerevisiae deletion strains, locus YLR384C, strain iki3, active compounds read low 0.982 | S. cerevisiae deletion strains, locus YML016C, strain PPZ1, active compounds read low 0.979 | S. cerevisiae deletion strains, locus YML032C, strain rad52, active compounds read low 0.922 | S. cerevisiae deletion strains, locus YML120C, strain ndi1, active compounds read low 0.974 | S. cerevisiae deletion strains, locus YML124C, strain tub3, active compounds read low 0.984 | S. cerevisiae deletion strains, locus YMR058W, strain fet3, active compounds read low 0.922 | S. cerevisiae deletion strains, locus YMR078C, strain ctf18, active compounds read low 0.969 | S. cerevisiae deletion strains, locus YMR125W, strain sto1, active compounds read low 0.998 | S. cerevisiae deletion strains, locus YMR129W, active compounds read low 0.996 | S. cerevisiae deletion strains, locus YMR205C, strain PFK2, active compounds read low 0.958 | S. cerevisiae deletion strains, locus YMR223W, strain ubp8, active compounds read low 0.925 | S. cerevisiae deletion strains, locus YMR231W, strain pep5, active compounds read low 0.984 | S. cerevisiae deletion strains, locus YMR263W, strain SAP30, active compounds read low 0.97 | S. cerevisiae deletion strains, locus YMR307W, strain GAS1, active compounds read low 0.7 | S. cerevisiae deletion strains, locus YNL067W, strain RPL9B, active compounds read low 0.992 | S. cerevisiae deletion strains, locus YNL071W, strain lat1, active compounds read low 0.922 | S. cerevisiae deletion strains, locus YNL128W, strain TEP1, active compounds read low 0.969 | S. cerevisiae deletion strains, locus YNL209W, strain ssb2, active compounds read low 0.993 | S. cerevisiae deletion strains, locus YNL233W, strain BNI4, active compounds read low 0.993 | S. cerevisiae deletion strains, locus YNL248C, strain rpa49, active compounds read low 0.973 | S. cerevisiae deletion strains, locus YNL250W, strain rad50, active compounds read low 0.957 | S. cerevisiae deletion strains, locus YNL271C, strain bni1, active compounds read low 0.925 | S. cerevisiae deletion strains, locus YNL298W, strain CLA4, active compounds read low 0.951 | S. cerevisiae deletion strains, locus YNL322C, strain KRE1 (second series), active compounds read low 0.977 | S. cerevisiae deletion strains, locus YNL322C, strain KRE1, active compounds read low 0.985 | S. cerevisiae deletion strains, locus YNR049C, strain mso1, active compounds read low 0.992 | S. cerevisiae deletion strains, locus YNR052C, strain pop2, active compounds read low 0.942 | S. cerevisiae deletion strains, locus YOL006C, strain TOP1, active compounds read low 0.997 | S. cerevisiae deletion strains, locus YOL012C, strain htz1 0.753 | S. cerevisiae deletion strains, locus YOL147C, strain pex11, active compounds read low 0.979 | S. cerevisiae deletion strains, locus YOR001W, strain rrp6, active compounds read low 0.972 | S. cerevisiae deletion strains, locus YOR061W, strain CKA2, active compounds read low 0.98 | S. cerevisiae deletion strains, locus YOR069W, strain VPS5, active compounds read low 0.982 | S. cerevisiae deletion strains, locus YOR070C, strain gyp1, active compounds read low 0.995 | S. cerevisiae deletion strains, locus YOR080W, strain dia2, active compounds read low 0.97 | S. cerevisiae deletion strains, locus YOR083W, strain WHI5, active compounds read low 0.939 | S. cerevisiae deletion strains, locus YOR106W, strain vam3, active compounds read low 0.959 | S. cerevisiae deletion strains, locus YOR136W, strain idh2, active compounds read low 0.966 | S. cerevisiae deletion strains, locus YOR144C, strain elg1, active compounds read low 0.988 | S. cerevisiae deletion strains, locus YOR184W, strain ser1, active compounds read low 0.927 | S. cerevisiae deletion strains, locus YOR265W, strain rbl2, active compounds read low 0.988 | S. cerevisiae deletion strains, locus YOR270C, strain vph1, active compounds read low 1.03 | S. cerevisiae deletion strains, locus YOR290C, strain snf2, active compounds read low 0.938 | S. cerevisiae deletion strains, locus YOR316C, strain cot1, active compounds read low 0.984 | S. cerevisiae deletion strains, locus YPL051W, strain arl3, active compounds read low 0.954 | S. cerevisiae deletion strains, locus YPL078C, strain atp4, active compounds read low 0.971 | S. cerevisiae deletion strains, locus YPL106C, strain sse1, active compounds read low 1.01 | S. cerevisiae deletion strains, locus YPL240C, strain hsp82, active compounds read low 0.987 | S. cerevisiae deletion strains, locus YPL241C, strain CIN2, active compounds read low 0.986 | S. cerevisiae deletion strains, locus YPR119W, strain clb2, active compounds read low 0.987 | S. cerevisiae deletion strains, locus YPR141C, strain kar3, active compounds read low 0.947 | S. cerevisiae deletion strains, locus YPR163C, strain tif3, active compounds read low 0.968 | S. cerevisiae deletion strains, locus YPR167C, strain met16, active compounds read low 0.969 | S. cerevisiae deletion strains, strain wtn01, active compounds read low 0.928 | S. cerevisiae strains, strain wild type, active compounds read low 0.98
